Reference: PubChem BioAssay (EPA / NIEHS)
Activity calls are given as the source filed them. Rule for the calls: active = hit-call score of the fitted dose curve at least 0.9, where 1 is the maximum; inactive = score below 0.9.

Assay: APR_HepG2_CellCycleArrest_24hr: Apredica 24-hour HepG2 Assay for Cell Cycle Arrest (AID 2282905);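 note: cell cycle arrest scored as ratio of 2N to 4N nuclear DNA content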
Settings: imaging, actives raise or lower the signal
Outline: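 After 24 h exposure at 0.39–200 uM in 0.5% DMSO, fixed cells received Hoechst 33342 staining. Imaging quantified per-nucleus DNA content; gain or loss fitted against DMSO controls.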

outcome, inactive:
Cc1cc(SC2=C(O)C[C@@](CCc3ccc(N)cc3)(C(C)C)OC2=O)c(C(C)(C)C)cc1CO, CCCCc1nc2cccnc2n1Cc1ccc(-c2ccccc2-c2nnn[nH]2)cc1, OCC(CO)n1cnc(-c2ccc(F)cc2)c1-c1ccnc(Oc2ccccc2)n1, c1ccc2occc2c1, CCCCC(CC)COC(=O)CCCCCCCC(=O)OCC(CC)CCCC (stereo not given), CC(C)(C)c1ccccc1, COC(=O)CCC(=O)OC, CCCCC(CC)COP(=O)(OCC(CC)CCCC)OCC(CC)CCCC (stereo not given), COC(=O)CCCC(=O)OC, O=C(O)c1[nH]n(-c2ccc(S(=O)(=O)O)cc2)c(=O)c1N=Nc1ccc(S(=O)(=O)O)cc1

Assay: APR_HepG2_NuclearSize_24hr: Apredica 24-hour HepG2 Assay for Nuclear Size (AID 2282907)
Settings: high-content imaging, actives raise or lower the signal
Outline: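 Nuclear size from Hoechst 33342-stained, formaldehyde-fixed HepG2 nuclei imaged by high-content microscopy, after 24 h dosing at ten concentrations from 0.39 to 200 uM in 0.5% DMSO; gain or loss relative to DMSO baseline.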

outcome, inactive:
O=C1c2c(O)cccc2Cc2cccc(O)c21, CCCCCCCC(=O)OC, CCc1cc(C2=C(C(=O)O)N(c3ccccc3C(F)(F)F)S(=O)(=O)c3ccccc32)cc2c1OCO2, OCC(O)CO, S=c1[nH]c2ccccc2s1, CCCCCCCCCC[N+](C)(C)[O-], COc1ccc(C(=O)Nc2nc3ccccc3c(NCc3ccccc3)c2C#N)cc1, CO[C@@H]1COCC[C@@H]1N[C@@H]1CC[C@@](C(=O)N2CCc3ncc(C(F)(F)F)cc3C2)(C(C)C)C1, CS(=O)(=O)c1ccc([C@@H](C[C@H]2CCC(=O)C2)C(=O)Nc2cnccn2)cc1Cl

AC50, active:
CN(C)CCCN1c2ccccc2Sc2ccc(Cl)cc21 129 µM
